Bioassay records deposited in PubChem BioAssay by National Center for Advancing Translational Sciences (NCATS).
NS1 function inh – blocks influenza NS1 protein function; Potency, µM (titrated, usually from 46.1 µM), without a hit: top-dose activity, positive = more growth; 270,000 compounds, 0.4% hits; calls by dose curve; further: actives are rising curves; nearly all actives have a fitted effect of over 50% in size
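Recovery from NS1-induced slow growth read by OD600 in budding yeast switched to galactose assay medium (pH 6.0, -URA) at 1:100 dilution. Compound 23 nl per well; the matching strain lacking NS1 serves as control.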
SARS PLP yeast – inhibitors of SARS-CoV papain-like protease in yeast. Potency, µM (highest dose often 32.9 µM), for the others: top-dose activity, positive = growth rescue, actives largely listed as activators. S. cerevisiae expressing SARS-CoV PLpro, growth rescue. 330,000 compounds, 0.19% hits. AID 485353; calls by dose curve; further: 0% is about no effect; nearly all actives have a fitted effect of over 55% in size
Pf growth 48h – P. falciparum growth inhibition at 48 hours (one generation); P. falciparum luciferase growth in erythrocytes, 48 h; Potency, µM (top dose mostly 28.7 µM), for the others: at the top dose activity change, negative = inhibition, usual class: inhibitors; 310,000 compounds, 5.9% hits; AID 504832; further: on the % scale 0 is the no-effect control and ±100 the full control effect
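Parasite viability was followed by luminescence of a genomically integrated firefly luciferase. Cultures held 0.1% parasitemia at 2% hematocrit (final), incubated under 5% CO2 at 37 C.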
Pf growth 96h – inhibits malaria parasite growth, 96 h. P. falciparum luciferase reporter growth, 96 h. Potency, µM (top dose mostly 28.7 µM), inactives show at the top dose activity change, negative = inhibition, hits mostly inhibitors. 320,000 compounds, 6.9% hits. AID 504834; further: on the % scale 0 is the no-effect control and ±100 the full control effect
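Compounds incubated with erythrocytes infected by luciferase-expressing P. falciparum (2% hematocrit, 0.05% parasitemia final) for 96 hours, 37 C in 5% CO2. Growth inhibition scored as decreased luciferase luminescence.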
An asterisk follows results filed as active. Compounds with a hit are over-represented: about 10% of the library has one in this group of screens. Unless noted, the call rests on the fitted dose curve; in most records, active means well fitted inhibition curve with a large enough effect; inconclusive means small, poorly fitted or top-dose-only effect, or another doubt; inactive means no such curve, though single readings can be large or run the other way. Potency means the concentration at half of the fitted maximal effect.

Results for COc1ccc(C(=O)N2CCN(c3ccc(C(C)=O)cc3)CC2)cc1S(=O)(=O)N1CCCC1 ?
SARS PLP yeast: -10.6%

How did COc1ccc(CN2CCCCCC2)cc1Br do in these assays?
NS1 function inh: -12.9%; SARS PLP yeast: -4.2%; Pf growth 48h: 2.6%; Pf growth 96h: 15.1%

What do the screens show for `CC(C)(C)NS(=O)(=O)c1ccc(CCC(=O)NCc2cccnc2)cc1`?
NS1 function inh: 9.4%; SARS PLP yeast: -2.7%; Pf growth 96h: -27.4%

Results for CCCCOc1ccc(C(=O)NCC(=O)NCC2CCCO2)cc1 (configuration not stated) ?
NS1 function inh: 8.9%; SARS PLP yeast: 0.5%; Pf growth 48h: inconclusive; Pf growth 96h: 27.2%

How did CCCC(C(=O)NC1CCCC1)N(CC1CCCO1)C(=O)CNS(=O)(=O)c1ccccc1 (configuration not stated) do in these assays?
NS1 function inh: -2.6%; SARS PLP yeast: 3.3%; Pf growth 48h: -3.9%; Pf growth 96h: 13.9%

How did Cc1cc(C)n(/N=C/c2ccc(C(C)C)cc2)c(=O)c1C#N do in these assays?
NS1 function inh: -34.7%; SARS PLP yeast: -6.9%; Pf growth 48h: 1.85µM*; Pf growth 96h: inconclusive

How did Cc1ccc(S(=O)(=O)/N=C2\C=C(Nc3cccc(C(=O)O)c3)C(=O)c3ccccc32)c(C)c1 do in these assays?
NS1 function inh: 11.7%; SARS PLP yeast: -0.4%; Pf growth 48h: 1.65µM*; Pf growth 96h: 19.3%

Results for CCCCN(CCCC)CC(O)CN(c1cc([N+](=O)[O-])ccc1OC)S(=O)(=O)c1ccccc1 (configuration not stated) ?
NS1 function inh: -10.0%; SARS PLP yeast: -11.6%; Pf growth 48h: 13.1µM*; Pf growth 96h: inconclusive

Results for O=C(Nc1ccc(F)cc1)c1cccnc1Oc1ccccc1 ?
NS1 function inh: 0.9%; SARS PLP yeast: 8.7%; Pf growth 96h: 17.6%

How did CCOC(=O)c1c(N)n(C2CC(C)(C)NC(C)(C)C2)c2nc3ccccc3nc12 do in these assays?
NS1 function inh: -2.5%; SARS PLP yeast: -11.7%; Pf growth 48h: 10.4µM*; Pf growth 96h: 9.28µM*

What do the screens show for `CN(C)S(=O)(=O)c1ccc(N2CCCC2)c(C(=O)OCC(=O)N2CCN(c3ccccc3)CC2)c1`?
Pf growth 48h: 14.7µM*; Pf growth 96h: 13.5%

What do the screens show for `COc1ccc(NC(=O)N2CCCC(c3nc(-c4ccc(C(C)C)cc4)no3)C2)cc1` (configuration not stated)?
NS1 function inh: -47.7%; SARS PLP yeast: -21.3%; Pf growth 48h: 37.4%; Pf growth 96h: 8.28µM*

Results for COc1ccc(Nc2cc(C(=O)NCc3ccccn3)c3ccccc3n2)c(OC)c1 ?
SARS PLP yeast: -4.3%; Pf growth 48h: 33.3%; Pf growth 96h: 13.1µM*

How did Cc1nc(C)c(C(=O)OC(C)C(=O)Nc2ccc(F)cc2)s1 (configuration not stated) do in these assays?
SARS PLP yeast: 2.5%; Pf growth 48h: inconclusive; Pf growth 96h: -0.8%

How did CCc1ccc(/C=C/C(=O)C2C(=O)c3ccccc3C2=O)cc1 do in these assays?
NS1 function inh: 19.6%; SARS PLP yeast: -12.6%; Pf growth 48h: 0.928µM*; Pf growth 96h: 0.928µM*

Results for Cc1ccc(NC(=O)C(=O)NCCN2CCN(Cc3ccc([N+](=O)[O-])cc3)CC2)cc1 ?
NS1 function inh: 5.4%; SARS PLP yeast: 8.4%; Pf growth 48h: 13.2%; Pf growth 96h: 0.465µM*

What do the screens show for `O=C(CCNC(=O)c1ccc(Cl)cc1)Nc1ccccc1N1CCCC1`?
SARS PLP yeast: 4.6%; Pf growth 48h: inconclusive; Pf growth 96h: inconclusive

What do the screens show for `O=[N+]([O-])c1cccc(OCC(O)CN2CCN(S(=O)(=O)c3cc(Cl)ccc3Cl)CC2)c1` (configuration not stated)?
NS1 function inh: -13.7%; SARS PLP yeast: -26.4%; Pf growth 48h: inconclusive; Pf growth 96h: 10.4µM*

What do the screens show for `CCn1cc(CN2CCCC(C(=O)Nc3ccc(-c4cscn4)cc3)C2)cn1` (configuration not stated)?
NS1 function inh: -2.2%; SARS PLP yeast: -3.1%; Pf growth 48h: 13.7%; Pf growth 96h: 23.6%

How did O=C(CSc1n[nH]c(=O)n1Cc1ccco1)Nc1ccccc1Cl do in these assays?
NS1 function inh: -2.0%; SARS PLP yeast: 1.3%; Pf growth 48h: inconclusive; Pf growth 96h: 4.65µM*

What do the screens show for `CN(C)c1ccc(-c2nnn(CC(=O)N3c4ccccc4CCc4ccccc43)n2)cc1`?
NS1 function inh: -11.8%; SARS PLP yeast: -8.0%; Pf growth 48h: 2.08µM*; Pf growth 96h: -25.3%

How did C=CCOC(=O)C1=C(C)NC(SCC(=O)Nc2ccc(C)c(Cl)c2)=C(C#N)C1c1ccco1 (configuration not stated) do in these assays?
NS1 function inh: -5.0%; SARS PLP yeast: -0.4%; Pf growth 48h: 4.15µM*; Pf growth 96h: inconclusive

What do the screens show for `COc1ccccc1NS(=O)(=O)c1cc(NC(=O)c2cccc(S(=O)(=O)N(C)C)c2)ccc1N1CCOCC1`?
SARS PLP yeast: 0.8%; Pf growth 48h: 2.33µM*; Pf growth 96h: 1.47µM*

What do the screens show for `COc1ccc(C(=O)Nc2ncccc2C)cc1S(=O)(=O)N1CCCc2ccccc21`?
SARS PLP yeast: -0.7%; Pf growth 48h: -14.1%; Pf growth 96h: 23.1%

Results for CCOC(=O)C1=CC[C@H]2c3c(c4ccc(OC)cc4n3C)C(=O)C1N2S(=O)(=O)c1ccc(C)cc1 ?
SARS PLP yeast: -1.3%; Pf growth 48h: inconclusive; Pf growth 96h: inconclusive

How did O=C(CCc1nnc2ccc(N3CCOCC3)nn12)Nc1ccc(F)cc1F do in these assays?
NS1 function inh: -8.4%; SARS PLP yeast: inconclusive; Pf growth 48h: 10.7%; Pf growth 96h: inconclusive

What do the screens show for `COc1ccccc1NS(=O)(=O)c1cc(NC(=S)NCCN2CCOCC2)ccc1N1CCOCC1`?
NS1 function inh: 13.7%; SARS PLP yeast: 5.2%; Pf growth 48h: inconclusive; Pf growth 96h: 14.7µM*

What do the screens show for `COc1ccc(OC)c(-n2nnnc2SCC(=O)N2CCN(C(=O)c3ccco3)CC2)c1`?
NS1 function inh: 3.0%; SARS PLP yeast: 0.5%; Pf growth 48h: -8.8%; Pf growth 96h: inconclusive

Results for O=C(OCc1ccccc1)c1ccccc1 ?
Pf growth 48h: 15.3%; Pf growth 96h: 0.9%

Results for CCOC(=O)c1cnc2ccc(OC)cc2c1NCc1ccccc1 ?
NS1 function inh: -21.9%; SARS PLP yeast: -19.3%; Pf growth 48h: 11.7µM*; Pf growth 96h: inconclusive

What do the screens show for `O=C(Nc1cccc(Cl)c1)C1C2CCC3C(CCC21)C3(Cl)Cl` (configuration not stated)?
NS1 function inh: 12.4%; SARS PLP yeast: -16.8%; Pf growth 48h: 9.28µM*; Pf growth 96h: inconclusive
